KB-3-1 tox: kills parental KB-3-1 adenocarcinoma cells. Potency, µM (doses to about 46.1 µM), usual class: cytotoxic. KB-3-1 viability, CellTiter-Glo ATP luminescence, 72 h. 1.4% of 400,000 active; also: % is scaled to controls: 0 for no effect and ±100 for the full control effect; nearly all actives have a fitted effect of over 60% in size
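Cells are dispensed, compounds pinned in, plates held at 37 °C for 72 h, then CellTiter-Glo is added and luminescence read after 10 minutes. Cell line: parental KB-3-1 in phenol-red-free DMEM, 10% FBS.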
KB-V1 cytotox: kills drug-selected multidrug resistant KB-V1 cells. KB-V1 MDR cells viability, CellTiter-Glo, 72 h. Potency, µM (top dose mostly 46.1 µM), usual class: cytotoxic. 3.4% of 400,000 active. AID 1347076; also: % is scaled to controls: 0 for no effect and ±100 for the full control effect; nearly all actives have a fitted effect of over 60% in size
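Readout: CellTiter-Glo luminescence, 10 min after addition. Cells: KB-V1 MDR subline, 72 h at 37 degrees C with compound. Analysis: corrected, normalized data fitted to concentration-effect curves.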
HT1080 IDH1KD tx: HT-1080 IDH1 knockdown cell toxicity (counter line). Potency, µM (top dose mostly 46.1 µM), for the others: at the top dose activity, negative = toxicity, actives largely listed as cytotoxic. HT-1080 IDH1 knockdown viability, ATP luminescence, 48 h. AID 686971. 2% of 360,000 active;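 also: 0% = DMSO wells and -100% = cell-free medium wells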
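In this qHTS, HT-1080 cells depleted of IDH1 are exposed for 48 h at 37 °C to compound titrations. Toxicity is scored from CellTiter-Glo luminescence, with DMSO as full viability and medium alone as none.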
HT1080-NT tox: kills 2HG-producing HT-1080-NT fibrosarcoma cells | HT-1080-NT fibrosarcoma viability, CellTiter-Glo ATP luminescence, 48 h | Potency, µM (top dose mostly 46.1 µM), inactives show top-dose activity, negative = less viability, actives largely listed as cytotoxic | 1.6% of 360,000 active;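 also: NT is the 2HG producing partner of a matched IDH1 knockdown line; 0% = DMSO-treated cells and -100% = media-only wells without cells; nearly all actives have a fitted effect of over 55% in size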
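Viability by CellTiter-Glo luminescence after 48 h compound exposure at 37C of HT-1080-NT cells (750/well, RPMI, 5% FBS). % activity scaled between DMSO wells and medium-only wells, then curve-fitted and categorized by curve class.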
MCF10A rereplic: induces DNA re-replication in MCF 10a normal breast cells. AID 624296. MCF 10A DNA re-replication, Hoechst nuclear intensity, 48 h. Potency, µM (series often up to 46.1 µM), for inactives: at the top dose activity, positive = re-replication, actives largely listed as activators. 2.9% of 350,000 active; also: % of control where 0% means no effect; nearly all actives have a fitted effect of over 50% in size
SW480 rereplic: induces DNA re-replication in SW480 colon adenocarcinoma cells. SW480 DNA re-replication, Hoechst DNA content imaging, 48 h. Potency, µM (top dose mostly 46.1 µM), for inactives: at the highest dose re-replication activation, actives largely listed as activators. 1.8% of 340,000 active. AID 624297; also: % of control where 0% means no effect; nearly all actives have a fitted effect of over 55% in size
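Readout is total intensity of Hoechst-stained nuclei, excited at 405 nm and collected at 500-530 nm. Compound treatment lasted 48 hr at 37 C in 5% CO2 before staining.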
An asterisk follows results filed as active; [ ] = dose if it differs, or a comment. A selection: hits, their analogues and other compounds. The true share with any hit is near 8%. Calls follow the shape of the dose curve; as a rule, active = well fitted curve in the direction sought with a large enough effect; inconclusive = small, poorly fitted or top-dose-only effect, or another doubt; inactive = no such curve, though single readings can be large; an effect the other way counts as inactive or inconclusive. Potency is read from the fitted curve at half-maximal effect.

`CS(=O)(=O)c1ccc2nc(NC(=O)Nc3ccc(Cl)c(Cl)c3)sc2c1` gave KB-3-1 tox inactive, KB-V1 cytotox inactive, HT1080 IDH1KD tx -4%, HT1080-NT tox inconclusive, MCF10A rereplic -2% and SW480 rereplic -3%.
For Cc1ccnc2cc(Cl)cc(Cl)c12 the results were KB-3-1 tox inactive and KB-V1 cytotox inactive.
`CN(C(=O)/C(N=Nc1cccc(C(F)(F)F)c1)=C(\O)C(F)(F)F)c1ccccc1` gave KB-3-1 tox inactive, KB-V1 cytotox inconclusive, HT1080 IDH1KD tx inconclusive, HT1080-NT tox 11µM*, MCF10A rereplic inconclusive and SW480 rereplic 15%.
`COc1ccc2c(c1)CCc1c(C(=O)NCc3cccnc3)noc1-2` gave KB-3-1 tox inconclusive, KB-V1 cytotox 8.2µM*, HT1080 IDH1KD tx -1%, HT1080-NT tox 13%, MCF10A rereplic 3% and SW480 rereplic -4%.
For O=C(NNC1=C(C(=O)C(F)(F)F)CCC1)c1cccc(Cl)c1 the results were KB-3-1 tox inconclusive, KB-V1 cytotox inconclusive, HT1080 IDH1KD tx 23µM*, HT1080-NT tox inconclusive, MCF10A rereplic inconclusive and SW480 rereplic inconclusive.
`COc1cc(C2C(C(=O)Nc3ccccc3C)=C(C)Nc3ncnn32)ccc1OCC(N)=O` (stereo not given) gave KB-3-1 tox inactive and KB-V1 cytotox inconclusive.
For Cc1ccc(NC(=S)N(CCN(C)C)Cc2cc3cccc(C)c3[nH]c2=O)cc1 the results were KB-3-1 tox inactive, KB-V1 cytotox 3.3µM*, HT1080 IDH1KD tx -19%, HT1080-NT tox -10%, MCF10A rereplic inconclusive and SW480 rereplic 21µM*.
`c1ccc2c3c([nH]c2c1)CCCC3` gave KB-3-1 tox inactive and KB-V1 cytotox inactive.
COC(=O)c1ccc(C(=O)OC)c(NC(=S)N2CCN(c3cccc(Cl)c3)CC2)c1 was read as KB-3-1 tox inactive, KB-V1 cytotox 16µM*, HT1080 IDH1KD tx -13%, HT1080-NT tox -4%, MCF10A rereplic 11% and SW480 rereplic -2%.
`Cn1c(CCN2CCCCC2)nc2cc(NS(=O)(=O)c3ccccc3)ccc21` gave KB-3-1 tox inactive, KB-V1 cytotox inactive, HT1080 IDH1KD tx inconclusive, HT1080-NT tox -26%, MCF10A rereplic 12% and SW480 rereplic inconclusive.
O=C(/C=C/c1ccc(N2CCCCC2)c([N+](=O)[O-])c1)c1ccc(O)cc1 was read as KB-3-1 tox inconclusive, KB-V1 cytotox inconclusive, HT1080 IDH1KD tx 18µM*, HT1080-NT tox 18µM*, MCF10A rereplic 21% and SW480 rereplic inconclusive.
`Cc1oc(=O)c(NC(=O)c2ccc(Cl)cc2)cc1C(=O)c1ccccc1` gave KB-3-1 tox inconclusive, KB-V1 cytotox inactive, HT1080 IDH1KD tx inconclusive, HT1080-NT tox inconclusive, MCF10A rereplic 8.2µM* and SW480 rereplic inconclusive.
For O=C1CCC(c2ccccc2)c2ccccc21 (stereo not given) the results were KB-3-1 tox inactive, KB-V1 cytotox inactive, HT1080 IDH1KD tx 2%, HT1080-NT tox 0%, MCF10A rereplic -4% and SW480 rereplic -8%.
Screening COC(=O)N/N=C/c1cn(Cc2ccccc2Cl)c2ccccc12 returned KB-3-1 tox inactive, KB-V1 cytotox inactive, HT1080 IDH1KD tx inconclusive, HT1080-NT tox -19%, MCF10A rereplic 12% and SW480 rereplic -1%.
`Cc1nc(-c2cccc(NC(=O)c3cccs3)c2)cs1` gave KB-3-1 tox inactive, KB-V1 cytotox inactive, HT1080 IDH1KD tx inconclusive, HT1080-NT tox -6%, MCF10A rereplic 6% and SW480 rereplic 14%.
Screening CC(=O)c1cccc(N=C2NC(=O)CS2)c1 returned KB-3-1 tox inactive, KB-V1 cytotox 6.5µM*, HT1080 IDH1KD tx 9%, HT1080-NT tox 8%, MCF10A rereplic 1% and SW480 rereplic -5%.
Screening C[C@]12CCC(=O)CC1CCC1C2CC[C@@]2(C)C1CC[C@@]21CCO1 (stereo not given in full) returned KB-3-1 tox inactive, KB-V1 cytotox inconclusive, HT1080 IDH1KD tx inconclusive, HT1080-NT tox inconclusive, MCF10A rereplic inconclusive and SW480 rereplic 9%.
For O=C(O)CC1(CC(=O)NCc2ccc(F)cc2)CCCCC1 the results were KB-3-1 tox inactive, KB-V1 cytotox inactive, HT1080 IDH1KD tx 18%, HT1080-NT tox 7%, MCF10A rereplic 3% and SW480 rereplic -2%.
COc1cccc(CN(C)C(=O)c2cc(COc3c(F)cccc3F)on2)c1 was read as KB-3-1 tox inactive, KB-V1 cytotox inactive, HT1080 IDH1KD tx 24%, HT1080-NT tox 30%, MCF10A rereplic -7% and SW480 rereplic -4%.
COc1ccc(NC(=O)c2cc(-c3ccc(C)o3)nc3ccccc23)cc1OC was read as KB-3-1 tox inconclusive, KB-V1 cytotox 16µM*, HT1080 IDH1KD tx inconclusive, HT1080-NT tox inconclusive, MCF10A rereplic 25% and SW480 rereplic 9%.
Screening COc1ccc(CNC(=O)Cc2csc(Nc3nc(=S)[nH]c4ccccc34)n2)cc1 returned KB-3-1 tox inactive, KB-V1 cytotox inconclusive, HT1080 IDH1KD tx -6%, HT1080-NT tox -7%, MCF10A rereplic 3% and SW480 rereplic -7%.
C=CCN1CC(c2nc3ccccc3n2CCOc2ccccc2)CC1=O (stereo not given) was read as KB-3-1 tox inactive, KB-V1 cytotox 15µM*, HT1080 IDH1KD tx 3%, HT1080-NT tox 0%, MCF10A rereplic -6% and SW480 rereplic -6%.
NC(c1csc(NC(=O)Nc2cccc(Cl)c2)n1)c1ccccc1Cl (stereo not given) was read as KB-3-1 tox inactive, KB-V1 cytotox inactive, HT1080 IDH1KD tx inconclusive and HT1080-NT tox inconclusive.
CN1CCN(Cc2nc3ccccc3c(=O)n2Cc2nc(-c3ccc([N+](=O)[O-])cc3)cs2)CC1 was read as KB-3-1 tox inconclusive, KB-V1 cytotox inconclusive, HT1080 IDH1KD tx 21µM*, HT1080-NT tox 21µM*, MCF10A rereplic inconclusive and SW480 rereplic inconclusive.
Screening COc1ccc(NC(=O)CSc2nc(=O)n(CCN3CCOCC3)c3c2CCCC3)c(OC)c1 returned KB-3-1 tox inactive, KB-V1 cytotox 8.2µM*, HT1080 IDH1KD tx 4%, HT1080-NT tox 4%, MCF10A rereplic -1% and SW480 rereplic 1%.
C#CCOCCOCCOCCNc1nc(N2CCN(C(=O)CCCCCCCCCCNC(=O)[C@H](CCCCN)n3cc(C)nn3)CC2)nc(N2CCN(C(=O)CCCCCCCCCCNC(=O)[C@H](CCCN=C(N)N)n3cc(C[C@@H](C)CC)nn3)CC2)n1 was read as KB-3-1 tox inconclusive, KB-V1 cytotox inconclusive, HT1080 IDH1KD tx inconclusive, HT1080-NT tox inconclusive, MCF10A rereplic inconclusive and SW480 rereplic -13%[9.22 µM].
`Cc1ccc(C#CC[N+]2(CC#Cc3ccc(C)cc3)CCCCC2)cc1` gave KB-3-1 tox inconclusive, KB-V1 cytotox inactive, HT1080 IDH1KD tx 15µM*, HT1080-NT tox 21µM*, MCF10A rereplic -5% and SW480 rereplic -2%.
`CC(C)Oc1ccc(CNC(=O)C2CCN(C(=O)N3CC(C)Oc4ccccc43)CC2)cc1` (stereo not given) gave KB-3-1 tox inactive and KB-V1 cytotox inactive.
